This note sets out measurements from PubChem BioAssay (Tox21).

Assay [1] is described as follows: qHTS assay to identify small molecule agonists of the vitamin D receptor (VDR) signaling pathway - cell viability counter screen (AID 743224). Note: series mostly up to about 63 µM; nearly all actives have a fitted effect of over 50% in size. The method in brief: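 Viability is measured in the same wells as the VDR-bla reporter assay: after 16 h compound treatment and 2 h substrate loading, CellTiter-Glo is added and luminescence read 30 min later.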
Assay [2] is described as follows: qHTS assay to identify small molecule antagonists of the vitamin D receptor (VDR) signaling pathway - cell viability counter screen (AID 743225). Note: nearly all actives have a fitted effect of over 50% in size. The method in brief:
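VDR-UAS-bla HEK 293T cells were plated and incubated 4 h at 37C, then dosed with compound plus 3 nM (final) 1-alpha,25-dihydroxyvitamin D3 for 16 h. After the 2 h beta-lactamase read, viability in the same wells was read as CellTiter-Glo luminescence after 30 min at room temperature.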
On the technique in general: In qHTS, concentration-response curves come from the screen itself.

Assay [3] in a line: qHTS assay to identify small molecule agonists of the NFkB signaling pathway (AID 1159509; active = well fitted curve in the direction sought with a large enough effect in the signal ratio in the repeat runs, not every such curve was filed as active; the % refers to the signal ratio; note: series mostly up to about 61 µM). The method in brief: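 After overnight attachment, reporter cells received test compounds, DMSO or positive controls and were incubated 5 hr at 37 C. FRET substrate was then added for 1.5 hr at room temperature before dual-emission fluorescence reading.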
Assay [4] can be described thus: qHTS assay to identify small molecule agonists of the NFkB signaling pathway - cell viability counter screen (AID 1159515; calls by dose curve; note: series mostly up to about 61 µM; nearly all actives have a fitted effect of over 55% in size). The method in brief: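 Multiplexed viability readout: after the 5 hr compound exposure and 1.5 hr FRET substrate step, CellTiter-Glo reagent went into the same NFkB-bla ME-180 wells; ATP luminescence was measured after 30 min at room temperature.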

A short description of assay [5]: qHTS assay to identify small molecule agonists of the endoplasmic reticulum stress response signaling pathway (AID 1159516; active = well fitted activation curve with a large enough effect in the signal ratio in the repeat runs, not every such curve was filed as active; the % refers to the signal ratio). The method in brief: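 Tox21 10K library screened in quantitative HTS format on ESRE-bla HeLa cells, a beta-lactamase reporter under ER stress response element control; 5 hr treatment, FRET read.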
Assay [6] can be described thus: qHTS assay to identify small molecule agonists of the endoplasmic reticulum stress response signaling pathway - cell viability counter screen (AID 1159517; calls by dose curve; note: series mostly up to about 61 µM; nearly all actives have a fitted effect of over 50% in size). The essentials:
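Luminescence readout: CellTiter-Glo, 30 min RT, same wells as the ESRE-bla reporter read. HeLa ESRE-bla, 1,500 cells/well, o/n 37 C; cpd 5 hr 37 C/5% CO2.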

The nature of assay [7]: qHTS assay to identify small molecule antagonists of the retinoid-related orphan receptor gamma (ROR-gamma) signaling pathway - cell viability counter screen (AID 1159520). Note: nearly all actives have a fitted effect of over 50% in size. The essentials: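 Tet-on ROR gamma CHO cells (1,000/well) were plated 4 hr, given compounds in DMSO for 2 hr at 37 C, then induced with 1 uM final doxycycline for 16 hr. Viability was read as ATP by CellTiter-Glo luminescence after 30 min.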

Assay [8] deals with Nuclear receptor ROR-gamma (Homo sapiens) (UniProt P51449). Nature of the assay: qHTS assay to identify small molecule antagonists of the retinoid-related orphan receptor gamma (ROR-gamma) signaling pathway (AID 1159521; note: nearly all actives have a fitted effect of over 50% in size; note: potency is the fitted concentration of half-maximal effect). The method in brief:
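Tet-on ROR-gamma CHO cells with ROR response element-luciferase reporter; compounds added 2 hr before 1 uM doxycycline induction, then 16 hr at 37 C. Antagonism scored as decreased ONE-Glo luminescence.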

A short description of assay [9]: qHTS assay to identify small molecule agonists of the AP-1 signaling pathway (AID 1159526; calls by dose curve).
The nature of assay [10]: qHTS assay to identify small molecule agonists of the RXR signaling pathway - cell viability counter screen (AID 1159529). The method in brief: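 RXR-alpha-UAS-bla HEK 293T cells in medium with 2% charcoal-stripped FBS were pre-incubated 5 hr, then compound-treated 16 hr at 37 C. Viability was read by CellTiter-Glo luminescence in the same wells as the beta-lactamase assay, with tetraoctyl ammonium bromide as positive control.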

The nature of assay [11]: qHTS assay to identify small molecule antagonists of the retinoid acid receptor (RAR) signaling pathway - cell viability counter screen (AID 1159551). Note: nearly all actives have a fitted effect of over 35% in size. The essentials:
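Cytotoxicity counter screen in C3RL4 cells: 6 h compound exposure with 1 uM retinol (final), viability from cellular ATP by luminescence.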

The nature of assay [12]: qHTS assay to identify small molecule antagonists of the retinoic acid receptor (RAR) signaling pathway (AID 1159552; note: nearly all actives have a fitted effect of over 50% in size). The essentials:
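Retinol signaling pathway inhibitors screened in C3RL4 RARE-luciferase reporter cells seeded overnight at 37 C, then compounds added with 1 uM (final) retinol as pathway substrate. After 6 hr at 37 C, luciferase luminescence read after 30 min at room temperature.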

Assay [13] is described as follows: qHTS assay to identify small molecule agonists of the AP-1 signaling pathway - cell viability counter screen (AID 1159525; calls by dose curve; note: nearly all actives have a fitted effect of over 55% in size). The essentials:
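ME-180 AP-1-bla, 2500 cells/well, Opti-MEM + 0.5% dialyzed FBS; overnight 37 °C; cpd 15-pt titration, 5 h 37 °C; CellTiter-Glo 30 min RT; luminescence read; normalised to TOAB and DMSO controls.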

For assay [14], the target named is Retinoic acid receptor RXR-alpha (Homo sapiens) (UniProt P19793). Nature of the assay: qHTS assay to identify small molecule agonists of the RXR signaling pathway (AID 1159527; calls by dose curve; note: nearly all actives have a fitted effect of over 35% in size). The method in brief: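 GeneBLAzer RXR-alpha-UAS-bla HEK 293T cells in 2% charcoal-stripped FBS medium were exposed to compounds for 16 hr at 37 C in agonist mode. Beta-lactamase reporter read as 460/530 nm FRET ratio after 2 hr substrate loading.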
Chain of Retinoic acid receptor RXR-alpha (Homo sapiens) (P19793 whole entry, looked up): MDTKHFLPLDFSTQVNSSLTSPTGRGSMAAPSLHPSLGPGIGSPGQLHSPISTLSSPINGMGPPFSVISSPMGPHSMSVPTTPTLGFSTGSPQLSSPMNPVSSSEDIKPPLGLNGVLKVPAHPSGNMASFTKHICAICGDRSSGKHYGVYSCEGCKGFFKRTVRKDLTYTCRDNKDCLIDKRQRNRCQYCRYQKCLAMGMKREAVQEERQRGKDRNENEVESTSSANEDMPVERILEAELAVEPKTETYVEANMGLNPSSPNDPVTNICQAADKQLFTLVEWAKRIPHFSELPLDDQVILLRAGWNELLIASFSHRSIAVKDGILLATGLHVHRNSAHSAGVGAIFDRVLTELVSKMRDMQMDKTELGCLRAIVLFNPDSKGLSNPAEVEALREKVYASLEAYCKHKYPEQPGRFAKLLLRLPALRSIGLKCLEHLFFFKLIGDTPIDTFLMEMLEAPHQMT

Assay [15] in a line: qHTS assay to identify small molecule agonists of the retinoic acid receptor (RAR) signaling pathway (AID 1159553). The method in brief: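 Agonist activity was scored in C3RL4 cells bearing a retinoic acid response element luciferase construct. Cells were treated with compounds for 6 hr at 37 C, and luciferase signal was measured as luminescence.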

Inconclusive results are not listed. The source made the active and inactive calls. Unless noted, calls come from the whole dose curve; as a rule, active = well fitted curve in the direction sought with a large enough effect in the repeat runs; inconclusive = weak or mixed curves; inactive = no such curve, though single readings can be large; an effect the other way counts as inactive or inconclusive.

As to `CCOP(=S)(OCC)Oc1ncn(-c2ccccc2)n1`, the Potency entry in assay [1], in assay [6], in [7], in assay [8], in assay [10] and in assay [11] was “inactive” in each case. Further, the Potency entry in assay [12] was “inactive”. In addition, the call in assay [2], in assay [3], in assay [4], in assay [5] and in [9] was inactive.

As for `CCN(CC)C(C)C(=O)c1ccccc1` (stereo unspecified), the Potency result in [1], in assay [6], in [7], in [13], in assay [14] and in assay [10] was “inactive” in each case. Further, the Potency result in assay [11] and in assay [15] was “inactive” in each case. The molecule was classed as inactive in [2], in assay [3], in assay [4], in assay [5] and in assay [9].

With `CCN(CC)CCOC(=O)C(C)(c1ccccc1)c1ccccc1`, the Potency result in assay [1], in assay [6], in assay [7], in assay [13], in assay [14] and in assay [10] was “inactive” throughout. Besides, the Potency entry in [11], in assay [12] and in [15] was “inactive” throughout. The molecule was called inactive in [2], in [3], in assay [4], in assay [5] and in assay [9].

For `O=c1oc2ccccc2c(O)c1C1CCCc2ccccc21` (stereo unspecified), the Potency result in assay [1], in assay [6], in [7], in assay [10], in [11] and in assay [15] was “inactive” in each case. For the same molecule, the molecule was classed as inactive in assay [2], in [3], in assay [4], in assay [5] and in assay [9]. Besides, in assay [8], the Potency is 48.6 µM (active).

With `COC(=O)c1c(C(F)F)nc(C(F)(F)F)c(C2=NCCS2)c1CC(C)C`, the Potency result in [1], in assay [6], in [7], in [13], in assay [14] and in [10] was “inactive” throughout. The Potency result in [11] and in assay [15] was “inactive” in each case. Also, the molecule was classed as inactive in assay [2], in [3], in [4], in assay [5] and in [9].

In the case of `Clc1cccc(N2CCNCC2)c1`, the Potency entry in assay [1], in assay [6], in assay [7], in [13], in assay [14] and in [10] was “inactive” throughout. In addition, the Potency entry in assay [11], in [12] and in [15] was “inactive” in each case. For the same molecule, the molecule was classed as inactive in assay [2], in assay [3], in [4], in [5] and in [9].

On to `CC1(C(=O)Nc2ccc(O)c(Cl)c2Cl)CCCCC1`, for which the molecule was classed as inactive in assay [3], in assay [4] and in assay [5]. Moreover, the Potency entry in assay [6], in [7], in [8], in [14], in assay [10] and in [11] was “inactive” throughout.

In the case of `Cc1cnc[nH]1`, the Potency entry in assay [1], in [6], in [7], in assay [13], in assay [14] and in assay [10] was “inactive” each time. The Potency result in assay [11], in [12] and in [15] was “inactive” in each case. The molecule was classed as inactive in assay [2], in assay [3], in assay [4], in assay [5] and in assay [9].

With `ClC(Cl)C(Cl)Cl`, the Potency entry in [1], in assay [6], in [7], in assay [13], in [14] and in assay [10] was “inactive” throughout. Besides, the Potency entry in assay [11], in assay [12] and in [15] was “inactive” each time. The molecule was called inactive in assay [2], in assay [3], in assay [4], in assay [5] and in [9].

As to `[O]=[Cd]`, the Potency entry in [1], in assay [6], in assay [7], in assay [8], in assay [10] and in assay [11] was “inactive” each time. The molecule was classed as inactive in assay [2], in assay [3], in assay [4] and in [5].

For `CCCCOP(=O)(O)OCCCC`, the Potency result in assay [1], in assay [6], in assay [7], in [8], in assay [10] and in [11] was “inactive” throughout. For the same molecule, the molecule was called inactive in assay [2], in [3], in assay [4], in assay [5] and in [9].
